Source: PubChem BioAssay AID1159580 (chemical genetic matrix, 2015)
Where “and” joins values, the source holds several entries; their conditions need not be identical. Identical values can stand only once. The campaign covered roughly 5,500 compounds. About 2,000 (36%) were called active. Inconclusive results (about 18%) are left out. The list shows a part of the results. A number with no mark means an inactive call. Cut-off read from the data, not from the text of the source: active = normalized growth mostly below about 0.91 (no sharp cut-off); inconclusive = no clear call, values can overlap the other calls; inactive = mostly above about 0.92.

Assay: chemical genetic growth profiling, strain panel (AID 1159580);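 note: tested at 20 µM; growth read once vehicle control cultures reached saturation at 30 °C; 1 = growth at the plate median or of vehicle wells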
Conditions: S. cerevisiae deletion strains, growth OD

Question: What does the source list for `C=C[C@@](C)(O)CCC1C(=C)C[C@H](OC(C)=O)C2C(C)(C)CCCC12C` (stereo partly specified)?
Answer: normalized growth (locus YAL013W, strain DEP1, stronger effect = lower value): 1.01; normalized growth (locus YAL021C, strain ccr4, stronger effect = lower value): 1.03; normalized growth (locus YAL026C, strain drs2, stronger effect = lower value): 1.03; normalized growth (locus YAL030W, strain snc1, stronger effect = lower value): 1.04; normalized growth (locus YBL061C, strain skt5, stronger effect = lower value): 1.03; normalized growth (locus YBR009C, strain hhf1, stronger effect = lower value): 1; normalized growth (locus YBR021W, strain FUR4, stronger effect = lower value): 0.963; normalized growth (locus YBR023C, strain chs3, stronger effect = lower value): 1.02; normalized growth (locus YBR171W, strain sec66, stronger effect = lower value): 1.01; normalized growth (locus YBR229C, strain ROT2, stronger effect = lower value): 0.972; normalized growth (locus YBR231C, strain swc5, stronger effect = lower value): 1.05; normalized growth (locus YBR279W, strain paf1, stronger effect = lower value): 1.02; normalized growth (locus YCL011C, strain gbp2, stronger effect = lower value): 1.01; normalized growth (locus YCL016C, strain dcc1, stronger effect = lower value): 1.01; normalized growth (locus YCL029C, strain bik1, stronger effect = lower value): 0.981; normalized growth (locus YCL061C, strain MRC1, stronger effect = lower value): 1.01; normalized growth (locus YCL069W, strain vba3, stronger effect = lower value): 1.03; normalized growth (locus YCR088W, strain abp1, stronger effect = lower value): 1.04; normalized growth (locus YDL005C, strain med2, stronger effect = lower value): 1.04; normalized growth (locus YDL035C, strain GPR1, stronger effect = lower value): 0.961; normalized growth (locus YDL040C, strain nat1, stronger effect = lower value): 1.03; normalized growth (locus YDL074C, strain BRE1, stronger effect = lower value): 0.956; normalized growth (locus YDL101C, strain DUN1, stronger effect = lower value): 1.01; normalized growth (locus YDL185W, strain tfp1, stronger effect = lower value): 0.952; normalized growth (locus YDL192W, strain arf1, stronger effect = lower value): 0.976; normalized growth (locus YDR001C, strain nth1, stronger effect = lower value): 1.03; normalized growth (locus YDR069C, strain doa4, stronger effect = lower value): 1.07; normalized growth (locus YDR101C, strain arx1, stronger effect = lower value): 0.977; normalized growth (locus YDR137W, strain rgp1, stronger effect = lower value): 0.99; normalized growth (locus YDR150W, strain NUM1, stronger effect = lower value): 1.07; normalized growth (locus YDR159W, strain sac3, stronger effect = lower value): 1.02; normalized growth (locus YDR162C, strain NBP2, stronger effect = lower value): 0.965; normalized growth (locus YDR195W, strain ref2): 1.06; normalized growth (locus YDR297W, strain sur2, stronger effect = lower value): 1.05; normalized growth (locus YDR318W, strain mcm21, stronger effect = lower value): 1.01; normalized growth (locus YDR334W, strain swr1, stronger effect = lower value): 1.04; normalized growth (locus YDR335W, strain msn5, stronger effect = lower value): 1.03; normalized growth (locus YDR388W, stronger effect = lower value): 1; normalized growth (locus YDR392W, strain spt3, stronger effect = lower value): 0.562 (active); normalized growth (locus YDR502C, strain sam2, stronger effect = lower value): 1.03; normalized growth (locus YEL003W, strain gim4, stronger effect = lower value): 1.02; normalized growth (locus YEL037C, strain rad23, stronger effect = lower value): 1.02; normalized growth (locus YEL061C, strain CIN8 (second series), stronger effect = lower value): 1.03; normalized growth (locus YER015W, strain faa2, stronger effect = lower value): 1.02; normalized growth (locus YER016W, strain bim1, stronger effect = lower value): 1.03; normalized growth (locus YER110C, stronger effect = lower value): 0.978; normalized growth (locus YER111C, strain swi4, stronger effect = lower value): 1.02; normalized growth (locus YER155C, strain BEM2 (second series), stronger effect = lower value): 0.989; normalized growth (locus YER155C, strain BEM2, stronger effect = lower value): 0.999; normalized growth (locus YER167W, strain BCK2, stronger effect = lower value): 1.01; normalized growth (locus YFR010W, strain ubp6, stronger effect = lower value): 1.05; normalized growth (locus YGL078C, strain dbp3, stronger effect = lower value): 1.03; normalized growth (locus YGL086W, strain mad1, stronger effect = lower value): 1.02; normalized growth (locus YGL167C, strain pmr1, stronger effect = lower value): 1.01; normalized growth (locus YGL173C, strain kem1, stronger effect = lower value): 1.04; normalized growth (locus YGL227W, strain vid30, stronger effect = lower value): 1.03; normalized growth (locus YGL240W, strain doc1, stronger effect = lower value): 1.01; normalized growth (locus YGL248W, strain PDE1, stronger effect = lower value): 1.02; normalized growth (locus YGL253W, strain hxk2, stronger effect = lower value): 1.03; normalized growth (locus YGR135W, strain pre9, stronger effect = lower value): 1.08; normalized growth (locus YGR252W, strain gcn5, stronger effect = lower value): 1.09; normalized growth (locus YHR013C, strain ard1, stronger effect = lower value): 1.02; normalized growth (locus YHR027C, strain rpn1, stronger effect = lower value): 1.04; normalized growth (locus YHR030C, strain SLT2, stronger effect = lower value): 0.929; normalized growth (locus YHR079C, strain IRE1 (second series), stronger effect = lower value): 0.982; normalized growth (locus YHR079C, strain IRE1, stronger effect = lower value): 0.961; normalized growth (locus YHR094C, strain hxt1, stronger effect = lower value): 0.985; normalized growth (locus YHR129C, strain ARP1, stronger effect = lower value): 1; normalized growth (locus YHR142W, strain chs7, stronger effect = lower value): 1; normalized growth (locus YHR200W, strain rpn10, stronger effect = lower value): 1.01; normalized growth (locus YIL066C, strain RNR3, stronger effect = lower value): 0.965; normalized growth (locus YIL073C, strain SPO22, stronger effect = lower value): 0.984; normalized growth (locus YIL125W, strain kgd1, stronger effect = lower value): 0.976; normalized growth (locus YIR030C, strain dcg1, stronger effect = lower value): 0.995; normalized growth (locus YJL092W, strain hpr5, stronger effect = lower value): 1.03; normalized growth (locus YJL095W, strain BCK1 (second series), stronger effect = lower value): 1.03; normalized growth (locus YJL095W, strain BCK1, stronger effect = lower value): 1.06 and 0.951; normalized growth (locus YJL115W, strain asf1, stronger effect = lower value): 1.03; normalized growth (locus YJL129C, strain trk1, stronger effect = lower value): 0.995; normalized growth (locus YJL134W, strain LCB3, stronger effect = lower value): 1; normalized growth (locus YJL154C, strain vps35, stronger effect = lower value): 1.03; normalized growth (locus YJL164C, strain tpk1, stronger effect = lower value): 0.988; normalized growth (locus YJL166W, strain qcr8, stronger effect = lower value): 0.982; normalized growth (locus YJL168C, strain set2, stronger effect = lower value): 1; normalized growth (locus YJL187C, strain SWE1 (second series), stronger effect = lower value): 1.03; normalized growth (locus YJL187C, strain SWE1, stronger effect = lower value): 1.02; normalized growth (locus YJR066W, strain TOR1, stronger effect = lower value): 0.931; normalized growth (locus YJR075W, strain HOC1, stronger effect = lower value): 1.03; normalized growth (locus YKL009W, strain mrt4, stronger effect = lower value): 0.956; normalized growth (locus YKL068W, stronger effect = lower value): 0.975; normalized growth (locus YKL085W, strain MDH1 (second series), stronger effect = lower value): 0.977; normalized growth (locus YKL085W, strain MDH1, stronger effect = lower value): 0.977; normalized growth (locus YKL160W, strain elf1, stronger effect = lower value): 0.995; normalized growth (locus YKR001C, strain vps1, stronger effect = lower value): 0.993; normalized growth (locus YKR026C, strain gcn3, stronger effect = lower value): 1.03; normalized growth (locus YKR091W, strain srl3, stronger effect = lower value): 1.03; normalized growth (locus YLL001W, strain dnm1, stronger effect = lower value): 0.988; normalized growth (locus YLL026W, stronger effect = lower value): 1.03; normalized growth (locus YLL041C, strain sdh2, stronger effect = lower value): 1.02; normalized growth (locus YLR027C, strain aat2, stronger effect = lower value): 0.992; normalized growth (locus YLR039C, strain RIC1, stronger effect = lower value): 1.05; normalized growth (locus YLR058C, strain SHM2, stronger effect = lower value): 1; normalized growth (locus YLR102C, strain apc9, stronger effect = lower value): 0.995; normalized growth (locus YLR113W, strain HOG1, stronger effect = lower value): 0.902; normalized growth (locus YLR221C, strain rsa3, stronger effect = lower value): 1.03; normalized growth (locus YLR258W, strain gsy2, stronger effect = lower value): 1.03; normalized growth (locus YLR262C, strain YPT6 (second series), stronger effect = lower value): 0.978; normalized growth (locus YLR268W, strain sec22, stronger effect = lower value): 0.975; normalized growth (locus YLR320W, strain mms22, stronger effect = lower value): 1.03; normalized growth (locus YLR330W, strain CHS5, stronger effect = lower value): 1; normalized growth (locus YLR342W, strain FKS1 (second series), stronger effect = lower value): 1.04; normalized growth (locus YLR342W, strain FKS1, stronger effect = lower value): 1.03; normalized growth (locus YLR357W, strain rsc2, stronger effect = lower value): 1.01; normalized growth (locus YLR370C, strain arc18, stronger effect = lower value): 1.02; normalized growth (locus YLR371W, strain rom2, stronger effect = lower value): 1.02; normalized growth (locus YLR384C, strain iki3, stronger effect = lower value): 1.03; normalized growth (locus YLR418C, strain cdc73, stronger effect = lower value): 0.98; normalized growth (locus YML016C, strain PPZ1, stronger effect = lower value): 0.999; normalized growth (locus YML032C, strain rad52, stronger effect = lower value): 0.976; normalized growth (locus YML120C, strain ndi1, stronger effect = lower value): 0.984; normalized growth (locus YML124C, strain tub3, stronger effect = lower value): 1; normalized growth (locus YMR058W, strain fet3, stronger effect = lower value): 1.04; normalized growth (locus YMR078C, strain ctf18, stronger effect = lower value): 0.987; normalized growth (locus YMR125W, strain sto1, stronger effect = lower value): 1.05; normalized growth (locus YMR129W, stronger effect = lower value): 1.02; normalized growth (locus YMR205C, strain PFK2, stronger effect = lower value): 0.958; normalized growth (locus YMR223W, strain ubp8, stronger effect = lower value): 0.986; normalized growth (locus YMR231W, strain pep5, stronger effect = lower value): 1.04; normalized growth (locus YMR307W, strain GAS1, stronger effect = lower value): 0.912; normalized growth (locus YNL067W, strain RPL9B, stronger effect = lower value): 1.04; normalized growth (locus YNL071W, strain lat1, stronger effect = lower value): 0.928; normalized growth (locus YNL153C, strain GIM3, stronger effect = lower value): 1.02; normalized growth (locus YNL183C, strain NPR1, stronger effect = lower value): 0.918; normalized growth (locus YNL209W, strain ssb2, stronger effect = lower value): 1.03; normalized growth (locus YNL233W, strain BNI4, stronger effect = lower value): 1.02; normalized growth (locus YNL248C, strain rpa49, stronger effect = lower value): 1.03; normalized growth (locus YNL250W, strain rad50, stronger effect = lower value): 0.989; normalized growth (locus YNL271C, strain bni1, stronger effect = lower value): 1; normalized growth (locus YNL298W, strain CLA4, stronger effect = lower value): 1; normalized growth (locus YNL307C, strain MCK1, stronger effect = lower value): 0.996; normalized growth (locus YNL322C, strain KRE1 (second series), stronger effect = lower value): 0.984; normalized growth (locus YNR049C, strain mso1, stronger effect = lower value): 1.03; normalized growth (locus YNR052C, strain pop2, stronger effect = lower value): 1.02; normalized growth (locus YOL006C, strain TOP1, stronger effect = lower value): 1.02; normalized growth (locus YOL012C, strain htz1): 1.3; normalized growth (locus YOL147C, strain pex11, stronger effect = lower value): 1; normalized growth (locus YOR001W, strain rrp6, stronger effect = lower value): 1.02; normalized growth (locus YOR061W, strain CKA2, stronger effect = lower value): 0.971; normalized growth (locus YOR069W, strain VPS5, stronger effect = lower value): 1.01; normalized growth (locus YOR070C, strain gyp1, stronger effect = lower value): 1; normalized growth (locus YOR080W, strain dia2, stronger effect = lower value): 1.04; normalized growth (locus YOR083W, strain WHI5, stronger effect = lower value): 0.976; normalized growth (locus YOR106W, strain vam3, stronger effect = lower value): 0.986; normalized growth (locus YOR136W, strain idh2, stronger effect = lower value): 1.01; normalized growth (locus YOR144C, strain elg1, stronger effect = lower value): 0.995; normalized growth (locus YOR184W, strain ser1, stronger effect = lower value): 0.928; normalized growth (locus YOR231W, strain MKK1, stronger effect = lower value): 0.917; normalized growth (locus YOR265W, strain rbl2, stronger effect = lower value): 1.04; normalized growth (locus YOR270C, strain vph1, stronger effect = lower value): 0.963; normalized growth (locus YOR290C, strain snf2, stronger effect = lower value): 0.946; normalized growth (locus YOR316C, strain cot1, stronger effect = lower value): 0.997; normalized growth (locus YPL051W, strain arl3, stronger effect = lower value): 0.996; normalized growth (locus YPL078C, strain atp4, stronger effect = lower value): 0.976; normalized growth (locus YPL106C, strain sse1, stronger effect = lower value): 1.01; normalized growth (locus YPL240C, strain hsp82, stronger effect = lower value): 1.02; normalized growth (locus YPL256C, strain CLN2, stronger effect = lower value): 0.95; normalized growth (locus YPR119W, strain clb2, stronger effect = lower value): 1; normalized growth (locus YPR141C, strain kar3, stronger effect = lower value): 0.993; normalized growth (locus YPR163C, strain tif3, stronger effect = lower value): 1.01; normalized growth (locus YPR167C, strain met16, stronger effect = lower value): 0.996; normalized growth (strain wtn01, stronger effect = lower value): 0.958
